Compounds with a hit are over-represented: about 21% of the library has one in this group of screens.
Shiga toxin inh: inhibitors of Shiga toxin in Vero cells; Vero cells, Shiga toxin protein synthesis inhibition reporter; inhibition, % at 38.7 µM; actives 9.2% (n = 290,000); AID 2315; in the data active means inhibition mostly above about 28%, no sharp cut-off; inactive means mostly below about 43%; further: 0% is about no effect
NS1 function inh: influenza NS1 inhibition; Potency, µM (top dose mostly 46.1 µM), inactives show top-dose activity, positive = more growth; actives 0.4% (n = 270,000); calls by dose curve; further: potency means the concentration at half of the fitted maximal effect; actives are rising curves; nearly all actives have a fitted effect of over 50% in size
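In this qHTS, NS1 from influenza A is expressed in budding yeast, where it slows growth. Cells are switched from glucose to 2% galactose medium (pH 6.0, -URA), treated with compound, and growth recovery is read at OD600.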
Pf growth 96h: P. falciparum growth inhibition at 96 hour, primary screen for plastid delayed-death inhibitors | P. falciparum luciferase reporter growth, 96 h | Potency, µM (top dose mostly 28.7 µM), for the others: at the highest dose activity change, negative = inhibition, actives largely listed as inhibitors | actives 6.9% (n = 320,000) | AID 504834; further: potency means the concentration at half of the fitted maximal effect; on the % scale 0 is the no-effect control and ±100 the full control effect
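Two parasite generations (96 h, 37 C, 5% CO2) of compound exposure in infected erythrocytes (0.05% parasitemia, 2% hematocrit). Luciferase-reporter P. falciparum; decreased luminescence indicates inhibited growth, aimed at apicoplast-acting delayed death.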
Pf growth 48h: inhibits P. falciparum growth in the first generation, 48 h. P. falciparum luciferase growth in erythrocytes, 48 h. Potency, µM (top dose mostly 28.7 µM), inactives show at the highest dose activity change, negative = inhibition, hits mostly inhibitors. actives 5.9% (n = 310,000); further: potency means the concentration at half of the fitted maximal effect; on the % scale 0 is the no-effect control and ±100 the full control effect
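Read-out is firefly luciferase luminescence from an integrated reporter in P. falciparum, so falling signal marks reduced parasite growth. Infected erythrocytes were at 2% hematocrit and 0.1% parasitemia (final) in Albumax-supplemented RPMI 1640.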
CHX counter: counter-screen hit for Shiga toxin inhibitors, cycloheximide; actives 12% (n = 300,000); cell reporter, cycloheximide protein synthesis inhibition counterscreen; max response, %; in the data active means max response mostly above about 13%, no sharp cut-off; inactive means mostly below about 14%; further: read at 38.3 µM for the half of the compounds with a filed dose; 0% is about no effect
An asterisk follows results filed as active; ? = inconclusive; . = no result shown; [ ] = another dose, or the depositor's remark. Unless noted, the call rests on the fitted dose curve; in most records, active means well fitted inhibition curve with a large enough effect; inconclusive means small, poorly fitted or top-dose-only effect, or another doubt; inactive means no such curve, though single readings can be large or run the other way.

SMILES	Shiga toxin inh	NS1 function inh	Pf growth 96h	Pf growth 48h	CHX counter
CC(=O)Nc1ccc(-c2csc(NC(=O)C3=COCCO3)n2)cc1	.	.	137.8%	86.1%	.
CC(C)(C)C(=O)Nc1ccc(-c2cc3cc(Cl)ccc3o2)cc1	124.4*	1.4%	141.5%	112.8%	80.9*
CC(Oc1ccc(Cl)cc1)C(=O)NNC(=S)NC(=O)c1ccco1 (centres undefined)	-5.5	-32.1%	?	?	-2.4
CN1C[C@@H]2C(c3ccccc3)C3(c4ccc(C#N)cc4)CC2(C3)[C@H]1c1ccccc1 (some centres undefined)	-5.9	1.3%	10.4µM*	10.4µM*	-1.2
O=C(NCC1CCCO1)c1ccc([N+](=O)[O-])s1 (centres undefined)	-1.8	-69.7%	?	?	-2.9
COc1ccc(NC(=S)NC(NC(=O)CF)C(Cl)(Cl)Cl)c([N+](=O)[O-])c1 (centres undefined)	-10.7	-2.1%	?	5.5%	-1.4
COCCCNCCCCSc1ccc(Cl)cc1	-6.2	-12.7%	?	-13.4%	-2.3
CCc1ccc(NC(=O)C(C)OC(=O)CC(NC(C)=O)c2ccccc2)cc1 (centres undefined)	29.3	?	9.5%	?	33.4*
O=C1N=C(N2CCCCC2)S/C1=C/C1=Cc2ccccc2OC1	76.1*	11.3%	?	18.8%	37.0*
O=C(O)C1=CC2c3ccccc3C1c1ccccc12	-14.2	-3.0%	10.4µM*	5.9%	-2.3
Cc1c(NC(=O)C(C)OC(=O)CC2Sc3ccccc3NC2=O)c(=O)n(-c2ccccc2)n1C (centres undefined)	25.3	-7.6%	?	15.9%	13.2*
COc1ccc(NC(=S)NC(NC(=O)c2cccc(C)c2)C(Cl)(Cl)Cl)c([N+](=O)[O-])c1 (centres undefined)	-4.5	2.0%	-19.2%	3.29µM*	-0.5
COc1cccc(OC)c1C(=O)Nc1nc2cc3c(cc2s1)OCO3	16.4	2.6%	2.2%	-15.1%	-2.0
N#Cc1ccc(S(=O)(=O)N2CCc3[nH]c4ccc(F)cc4c3C2)cc1	14.1	-1.9%	23.1%	-12.8%	-2.4
Cc1occc1-c1nc(-c2ccccn2)no1	67.9*	-10.0%	202.4%	451.5%	26.4*
CC(C)/C=C/CN1CCCC(N2CCN(c3cccc(Cl)c3)CC2)C1 (centres undefined)	-3.0	-8.4%	77.5%	?	3.4
CCn1c(NC(=O)C2CCCCC2)nc2ccccc21	36.0*	-3.9%	350.6%	10.4µM*	26.1*
COc1ccc(-n2cc(C#N)c(=O)n(Cc3ccc(F)cc3)c2=O)cc1	18.9	.	-22.1%	-19.4%	4.9
COc1ccc(OCC#CCN2CCCCCC2)cc1	29.9	.	2.8%	-0.8%	11.7*
CC(=O)N1c2ccc(S(=O)(=O)N3CCC(C(=O)Nc4ccccn4)CC3)cc2CC1C (centres undefined)	13.2	4.3%	5.86µM*	?	-4.0
CCCCn1c(N)c(N(CC(C)C)C(=O)C2CCN(S(=O)(=O)c3ccc(Cl)cc3)CC2)c(=O)[nH]c1=O	.	.	9.28µM*	9.28µM*	.
Nc1cc(=O)[nH]c(SCc2nnnn2-c2ccc(Cl)cc2)n1	-0.7	?	0.208µM*	12.2%	1.8
CCN(c1ccccc1)S(=O)(=O)c1ccc(Cl)c(NC(=O)COC(=O)C2CC2C)c1 (centres undefined)	-6.8	.	-1.7%	-13.2%	-2.8
CSc1nc(C=Nc2ccccc2Cl)c(O)n1Cc1cccc(Cl)c1	-4.7	-2.6%	0.0%	-4.3%	7.6
COc1ccc(CNCCC(c2ccc(F)cc2)c2ccc(OC(C)C)cc2)cc1OC (centres undefined)	-10.1	-39.6%	11.7µM*	13.1µM*	-8.9
SMILES	Shiga toxin inh	NS1 function inh	Pf growth 96h	Pf growth 48h	CHX counter
COc1ccc(NC(=O)CN(C)S(=O)(=O)c2ccc3c(c2)CC(C)N3C(C)=O)c(OC)c1 (centres undefined)	8.8	5.2%	7.38µM*	?	2.4
CCOc1ccc(-c2nnc(NC(=O)CCCOc3cccc(C)c3)o2)cc1	70.4*	0.0%	?	63.3%	25.7*
CCCSc1nc(O)c(C(c2ccc(OC)c(O)c2)c2c(O)nc(SCCC)n(C)c2=O)c(=O)n1C	-16.1	9.5%	-22.8%	-14.5%	-1.9
Cc1ccc(-c2cc(C(=O)N/N=C/c3ccco3)n[nH]2)s1	9.8	10.2%	67.8%	10.4µM*	22.9*
O=C(c1c(Cl)cccc1Cl)N1CCN(c2ccccn2)CC1	-10.4	-0.7%	.	-17.0%	-2.5
CC(Oc1ccccc1)C(=O)NC1=NCCS1 (centres undefined)	79.5*	-0.6%	?	304.1%	38.1*
CCN(CC)S(=O)(=O)c1ccc2[nH]c(=O)cc(C(=O)NCC3CCCO3)c2c1 (centres undefined)	.	.	21.1%	?	.
CC(=O)N(Cc1cccs1)Cc1cc2cc(C)c(C)cc2nc1Cl	-10.6	.	?	-3.6%	-0.2
COc1ccccc1CNC(=O)CN1CCN(Cc2ccc(Cl)cc2)C1=O	.	13.5%	.	.	.
Cc1ccc(S(=O)(=O)N(Cc2ccccc2F)C(=O)N2CCN(C)CC2)cc1	.	.	7.4%	?	.
Cc1cc(=O)[nH]c(SCc2nnnn2-c2ccc(Cl)cc2)n1	-11.7	5.9%	28.1%	13.0%	-3.1
Cc1ccc(-c2nc(CN(C)C3CCOC3)c(C)o2)s1 (centres undefined)	46.7	-0.1%	19.0%	24.9%	25.4*
CC(=O)Nc1ccc(NC(=O)CCn2cnnn2)cc1	11.5	.	17.1%	-5.4%	-1.6
Nc1cc(C(=O)OCC(=O)N2CCOCC2)ccc1Cl	57.9*	9.1%	99.4%	80.0%	35.4*
O=C(COC(=O)C1CCN(S(=O)(=O)c2ccc3c(c2)OCCO3)CC1)Nc1ccc(C(F)(F)F)cc1	-3.2	-0.9%	29.6%	15.8%	1.1
Cc1ccccc1CN1CCN(CC(=O)NC(C)c2ccccc2)CC1 (centres undefined)	19.6	5.2%	-3.7%	37.3%	-0.5
CCOc1ccc(C(C(=O)NC2CCCCC2)N(CCOC)C(=O)c2snc(C(N)=O)c2N)cc1 (centres undefined)	5.3	18.5%	?	?	-2.2
CNC(=O)c1c[nH]c2ccc(S(=O)(=O)Nc3cccc(SC)c3)cc2c1=O	-4.5	7.7%	57.8%	-2.7%	-1.9
CCN(CC(=O)Nc1c(F)cccc1F)C(=O)c1ccc(S(=O)(=O)NCc2ccco2)cc1	.	.	34.2%	14.5%	.
COc1cccc(NC(=O)CCc2nnc3ccc(N4CCN(c5cccc(OC)c5)CC4)nn23)c1	21.5	7.8%	?	?	-2.9
Cc1ccc(CN2C3=NCCCN3c3ccccc32)cc1	-3.8	-6.3%	?	11.7µM*	-4.7
NC(=O)N/N=C\c1cc(Br)ccc1O	-8.0	4.3%	16.8%	-15.2%	2.0
CCOc1ccc(N2C(=O)CSC2=S)cc1	-0.9	-147.1%	13.1µM*	-1.7%	-1.8
Cc1ccc(-c2nnc(N3CCN(C(=O)COc4cccc(C)c4)CC3)c3ccccc23)cc1	17.4	-43.5%	13.1µM*	8.28µM*	0.9
Cc1[nH]nc(SCC(=O)N2CCC(C)CC2)c1[N+](=O)[O-]	17.6	4.2%	-25.3%	.	16.7*
O=C(Nc1nnc(-c2ccco2)o1)c1ccc([N+](=O)[O-])s1	31.1	3.1%	11.7µM*	-23.2%	-1.9
CCCS(=O)(=O)c1nc(S(=O)(=O)c2ccc(C)cc2)c(N2CCCC(C)C2)s1 (centres undefined)	-3.1	5.1%	?	?	-1.4
